Compound activity from PubChem BioAssay.
Anthrax LF prot = Bacillus anthracis LF protease inhibitors, primary screen, biochemical, multiplex microsphere, MLPCN library; Lethal factor (Bacillus anthracis), P15917; multiplex microsphere protease cleavage assay; inhibition, % at 10 µM; hit rate 0.12% among 360,000; note: plate controls were buffer without enzyme for full effect and enzyme alone for no effect
BoNT F protease = BoNT/F light chain protease inhibitors, primary screen, biochemical, flow cytometry, MLPCN library; Botulinum neurotoxin type F light chain protease (Clostridium botulinum); Multiplex microsphere protease cleavage assay; inhibition, % at 10 µM; hit rate 0.22% among 360,000; AID 588497, 2011; in the data active = inhibition above about 35%, passing the limit was not always enough; inconclusive = no clear call, values can overlap the other calls; note: plate controls were buffer without enzyme for full effect and enzyme alone for no effect
MazEF act = activators of E. coli MazEF toxin-antitoxin RNase, primary screen, biochemical, fluorescence, uHTS | hit rate 0.32% among 350,000 | FAM/BHQ RNA-DNA oligo cleavage fluorescence, 5 h | Endoribonuclease toxin MazF (Escherichia coli (strain K12)), P0AE70 | AID 504720, 2011 | activation, % at 20 µM; in the data active = activation above about 50%
Autofluor counter = counter-screen for toxin protease inhibitors: compound fluorescence; compound autofluorescence counterscreen, microsphere flow cytometry; stronger effect = higher value; hit rate 3.1% among 360,000; fluorescence intensity (concentration not given with the values); in the data active = fluorescence intensity above about 16000; inconclusive = no clear call, values can overlap the other calls
PriA SSB inh = inhibitors of Klebsiella pneumoniae PriA binding to SSB C-terminal tail, primary screen, biochemical, AlphaScreen | PriA–SSB C-terminal tail interaction (Klebsiella pneumoniae) | AlphaScreen SSBct-PriA binding, biotinylated peptide | inhibition, % at 33 µM | hit rate 0.6% among 430,000; in the data active = inhibition mostly above about 37%, no sharp cut-off; inactive = mostly below about 20%;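 note: plate controls were negative control peptide for no effect and reference peptide for full effect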
BoNT-A LC inh2 = BoNT/A light chain protease inhibitors, primary screen, biochemical, flow cytometry, MLPCN library | Botulinum neurotoxin type A light chain protease (Clostridium botulinum A str. ATCC 3502) | multiplex microsphere protease substrate cleavage | inhibition, % at 10 µM | hit rate 0.17% among 360,000; note: plate controls were buffer without enzyme for full effect and enzyme alone for no effect
* hit, by the source's call; i = inactive; ? = inconclusive; . = no result shown; ! = not confirmed by another sample. Hits are enriched below; roughly 3.3% of the tested compounds scored in any of these assays. Cut-off read from the data, not from the text of the source, unless noted: active = inhibition above about 30%; inconclusive = no clear call, values can overlap the other calls; inactive = below that.

SMILES	Anthrax LF prot	BoNT F protease	MazEF act	Autofluor counter	PriA SSB inh	BoNT-A LC inh2
O=C(Cn1cnc2c(cnn2-c2cccc(Cl)c2)c1=O)Nc1cc(C(F)(F)F)ccc1Cl	.	.	.	.	-8	.
O=C(Nc1nc2ccc(S(=O)(=O)N3CCCCC3)cc2s1)c1cccnc1	-7	6	4	21943*	-10	6
CC1CN(CCCOc2ccccc2[N+](=O)[O-])CC(C)O1 (centres undefined)	1	5	1	23581*	-20	0
O=C1CCCN1CN(C(=O)c1ccccc1)c1ccc(F)cc1	.	.	0	.	-5	.
O=C1c2cccc3cc(Br)cc(c23)C(=O)N1c1ccc(N=Nc2ccccc2)cc1	.	.	.	.	-13	.
N#C/C(=C\c1ccc(-c2ccc(F)cc2)o1)c1ccccc1	.	.	.	.	-28	.
COc1ccc(NC(=O)Nc2cc(C)ccc2OC(F)F)c(OC)c1	-6	1	7	22223*	0	2
CCCSc1nc2c(c(=O)[nH]c(=O)n2C)n1Cc1ccccc1	12	-3	-21	4071	4	-3
O=C(Nc1ccc(Br)cc1)c1cccnc1N1CCCCC1	-8	5	-14	21086*	-23	8
Cc1ccc(NC(=O)C(=O)N2CCC(Cc3ccccc3)CC2)c([N+](=O)[O-])c1	.	.	.	.	39*	.
Cc1cccc(NC(=O)NCCNc2cc(-n3ccnc3C)ncn2)c1C	.	.	.	.	-10	.
COc1ccc(NC(=O)C(C)NS(=O)(=O)c2ccc(NC(C)=O)cc2)cc1Cl (centres undefined)	-3	-4	3	23479*	-6	0
Cn1nc(-c2ccccc2)cc1C(=O)N1CCN(CCn2ccnc2-c2ccccc2)CC1	.	.	.	.	0	.
Cn1c(=O)cc(OCCCC(=O)Nc2ccc3c(c2)OCCO3)c2ccccc21	-2	2	9	21630*	-8	2
COc1ccccc1COC(=O)Nc1c(C)nn(C)c1Cl	-1	2	7	18871*	-13	?
COC(=O)c1ccc(Cn2c(=O)n(Cc3ccccn3)c(=O)c3ncccc32)o1	.	.	.	.	-15	.
CCCCC(C(=O)O)N1C(=O)/C(=C/c2ccncc2)SC1=S (centres undefined)	.	.	.	.	-12	.
CCOC(=O)C(CCSC)NC(=O)CN (centres undefined)	-1	-2	5	22429*	-16	0
COC(=O)c1[nH]c2cc(C)ccc2c1NC(=O)CN1CCOCC1	-3	-1	7	5493	-5	-1
O=C(c1ccc(Cl)cc1)C1CCN(C(=O)N2CCOCC2)CC1	0	-2	0	19889*	-4	-1
Cc1ccc(N2CC(C(=O)NCCCn3ccnc3)CC2=O)cc1 (centres undefined)	0	-3	-8	16950*	-6	-2
CCCCCn1c(NS(=O)(=O)c2ccc(C)cc2)c(S(=O)(=O)c2ccccc2)c2nc3ccccc3nc21	.	.	.	.	52	.
CSc1ncccc1C(=O)N1CCC(CNC(=O)NCc2ccc(Cl)cc2)CC1	.	.	.	.	-17	.
CCOc1ccc(NS(=O)(=O)c2ccc(C(=O)NCc3ccncc3)cc2)cc1	-35	-232	3	42543*	6	-176
CCOC(=O)NCC1CCN(c2nccnc2C#N)CC1	.	.	.	.	-11	.
SMILES	Anthrax LF prot	BoNT F protease	MazEF act	Autofluor counter	PriA SSB inh	BoNT-A LC inh2
O=C(OCCN1C(=O)c2cccc3c(N4CCOCC4)ccc(c23)C1=O)c1ccccc1Cl	15	8	-728	3728	-38	37*
CC1(C)C(c2ccccc2)=NC(c2ccc(F)cc2)N1O (centres undefined)	-4	0	0	7918	2	0
COc1ccc(OC)c2sc(N(CCCN(C)C)C(=O)c3cc(C)no3)nc12	.	.	.	.	0	.
Cc1cc(Nc2ccccc2Cl)nc(-c2ccccc2O)n1	3	36*	1	4056	-14	0
COc1ccc(-c2csc(NC(=O)c3cccc(S(=O)(=O)N4CCN(C)CC4)c3)n2)cc1	-5	-2	3	8679	18	0
O=S(=O)(NCC1CCN(c2ccncc2)CC1)c1cccnc1	.	.	.	.	5	.
CCC(=O)Nc1ccc(S(=O)(=O)Nc2cccc(C)c2)cc1OC	0	-3	2	23804*	1	-2
Cc1nc2sc3c(c2c(=O)n1N)CCC3	-1	-1	4	4292	-5	-1
Cc1nc2c(C(=O)O)cnn2c(C)c1Cc1ccccc1F	-13	8	-4	19848*	-3	?
CC(=O)N1N=C(c2ccc([N+](=O)[O-])cc2)CC1c1ccccc1Cl (centres undefined)	8	2	1	3451	45*	0
CCC(CC)NCc1ccc(OC)cc1OC	2	-4	1	22992*	-2	-1
Nc1c(C(=O)NCc2ccccc2)nnn1Cc1ccccc1	-13	-11	-1	4719	98*	-2
Cc1cccn2c(=O)c(C=Nc3ccccc3)c(NCCO)nc12	2	-2	4	8398	-6	0
COc1ccc(/C=C\C(=O)Nc2cc(-c3cccs3)nn2-c2nc(C)c(C)c(=O)[nH]2)cc1OC	.	.	.	.	-2	.
O=c1nc2ccccc2c2n1CC(CN1CCN(c3cccc(Cl)c3)CC1)N2 (centres undefined)	-2	-6	-12	17652*	-7	-7
CC(=O)Nc1ccc(NC(=S)NC(=O)C2CCCC2)cc1	-2	-4	6	6127	-10	0
COC(=O)NC(C)c1nc2ccccc2[nH]1 (centres undefined)	.	.	.	.	4	.
COc1nc(N/N=C/c2ccccc2F)nc(N2CCCCC2)n1	0	2	3	22376*	.	3
COc1cccc(N2CCN(c3ncnc4c3[nH]c3ccc(F)cc34)CC2C)c1 (centres undefined)	-9	-3	12	3479	42*	0
CCn1cccc(-c2nnc(SCC(=O)NC3CCCC3)n2C)c1=O	.	.	.	.	-13	.
O=C(Nc1nc(-c2ccccn2)cs1)[C@@H]1CCCN1S(=O)(=O)c1cccs1	.	.	.	.	91*	.
COc1ccc(S(=O)(=O)NC(Cc2cnc[nH]2)C(=O)O)cc1 (centres undefined)	-1	3	-3	2134	-7	1
Cc1ccc(Nc2nc(C(=O)NCc3ccco3)cs2)cc1	-2	-5	4	21266*	16	-5
O=C(Nc1nc(-c2ccccn2)cs1)c1cc2ccccc2o1	-1	3	17	3935	20	3
O=C(N/C=N/OCc1ccc(Cl)cc1Cl)NOCc1c(Cl)cccc1Cl	-2	0	80*	2841	i	0
COc1ccc(CN=CC2=C(O)CNC2=O)cc1	1	4	4	4738	-13	0
COc1ccc2c(=O)c(-c3ccccc3)coc2c1	2	-4	4	6027	-16	-1
